From PubChem BioAssay
HT1080 IDH1KD tx – HT-1080 IDH1 knockdown cell toxicity (counter line). AID 686971. HT-1080 IDH1 knockdown viability, ATP luminescence, 48 h. 360,000 compounds, 2% hits. Potency, µM (doses to about 46.1 µM), for inactives: at the highest dose activity, negative = toxicity, hits mostly cytotoxic;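 further: 0% = DMSO wells and -100% = cell-free medium wells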
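Luminescent ATP read-out (CellTiter-Glo, 10 min at room temperature) after 48 h compound exposure at 37 °C gave viability of IDH1-knockdown HT-1080 cells. Activity was normalised to DMSO and cell-free wells, then fitted as concentration-response curves.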
HT1080NT lethal – kills 2HG-producing HT-1080-NT fibrosarcoma cells. Potency, µM (top dose mostly 46.1 µM), for inactives: at the top dose activity, negative = less viability, hits mostly cytotoxic. 360,000 compounds, 1.6% hits. HT-1080-NT fibrosarcoma viability, CellTiter-Glo ATP luminescence, 48 h;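 further: NT is the 2HG producing partner of a matched IDH1 knockdown line; 0% = DMSO-treated cells and -100% = media-only wells without cells; nearly all actives have a fitted effect of over 55% in size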
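Luminescent CellTiter-Glo readout after 48 hours of compound exposure at 37 degrees C defined viability of HT-1080-NT cells. Activity was normalized to DMSO wells and cell-free media wells; concentration-response curves were fitted and assigned curve classes.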
ATXN2 expr inh – reduces ATXN2 reporter expression in HEK-293 cells. Potency, µM (doses to about 57 µM), for the others: at the top dose activity change, negative = inhibition, hits mostly inhibitors. AID 1745845. 360,000 compounds, 0.72% hits. HEK-293 ATXN2-luciferase reporter, luminescence, 24 h; further: on the % scale 0 is the no-effect control and ±100 the full control effect; nearly all actives have a fitted effect of over 55% in size
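qHTS (up to 57 uM final) was run with 24 h compound exposure of reporter cells at 37 °C. Each well was multiplexed: SteadyGlo luminescence measured ATXN2-luciferase expression after a fluorogenic Gly-Phe-AFC viability readout (25 uM final).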
S2 tox – cell viability loss in ATXN counter-screen | 400,000 compounds, 0.49% hits | S2 cells (HEK-293 line with an ATXN2-luciferase reporter) viability, CellTiter-Fluor protease fluorescence, 24 h | Potency, µM (titrated, usually from 56.7 µM), hits mostly cytotoxic; further: nearly all actives have a fitted effect of over 40% in size
TGFb SMAD3 inh – blocks TGF-b signaling | 410,000 compounds, 1.2% hits | HepG2 CAGA-GFP TGF-b/SMAD3 reporter, GFP fluorescence, 18 h; TGF-beta stimulated, 500 pg/mL final | Potency, µM (series often up to 46.1 µM), inactives show at the top dose activity, negative = inhibition, most hits filed as inhibitors; further: on the % scale 0 is the no-effect control and ±100 the full control effect; nearly all actives have a fitted effect of over 65% in size
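Using HEPG2 CAGA-GFP reporter cells at 1000 cells/well, we pinned test compounds, stimulated with recombinant TGF-beta (500 pg/mL final) and measured total well GFP after 18 h.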
HepG2 viability – HepG2 cytotoxicity, counter-screen for TGF-b inhibitors; HepG2 CAGA-GFP viability, ATP luminescence, 18 h; Potency, µM (titrated, usually from 46.1 µM), without a hit: at the top dose activity change, negative = cytotoxicity, usual class: cytotoxic; 410,000 compounds, 0.76% hits; AID 588856
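HepG2 CAGA-GFP cells (1000/well, DMEM with 1% FBS) received compound, then TGF-beta at 500 pg/mL final, and were incubated 18 hours at 37 degrees C. Viability was read by CellTiter-Glo luminescence. Media-only wells were set as complete cell-killing and DMSO as no toxicity.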
Starred values were filed as active, the others as inactive; i = inactive; ? = inconclusive; · = no result shown; ! = not active in a repeat. Sampled rows, rich in hits. Any-hit rate of the full collection: about 3.9%. The call rests on the fitted dose curve; in most records, active means well fitted curve in the direction sought with a large enough effect; inconclusive means small, poorly fitted or top-dose-only effect, or another doubt; inactive means no such curve, though single readings can be large; an effect the other way counts as inactive or inconclusive. Potency means the concentration at half of the fitted maximal effect.

SMILES	HT1080 IDH1KD tx	HT1080NT lethal	ATXN2 expr inh	S2 tox	TGFb SMAD3 inh	HepG2 viability
COC1=C(OC)C(=O)C(Sc2ccc3ccccc3c2)=CC1=O	16µM*	?	?	·	?	-61%
C=CCOc1ccc(C[C@H](N)C(=O)NC[C@H]2O[C@@H](n3cnc4c(N)ncnc43)[C@H](O)[C@@H]2O)cc1	4%	-1%	-5%	i	-13%	1%
Clc1ccc2nc(N3CCNCC3)nc(-c3ccccc3)c2c1	20%	-10%	?	i	?	13µM*
CN1CCN(C(c2ccc(Cl)cc2)c2cc(Cl)c3cccnc3c2O)CC1 (stereo not given)	23µM*	?	?	?	?	25µM*
COc1cc(C(Nc2ccccn2)c2ccc3ccc(C)nc3c2O)cc(OC)c1O (stereo not given)	15µM*	-29%	?	·	?	-81%
Cc1c(CCCl)c(Cl)n2c(nc3ccccc32)c1C#N	2.3µM*	2.6µM*	?	?	?	-21%
c1coc(CNc2nc(N3CCCCC3)nc3ccccc23)c1	?	?	?	?	10µM*	-45%
CCCCCc1c(-c2ccc(OC)cc2)ncn1CCc1ccccc1OC	16µM*	21µM*	?	·	·	·
COc1ccc2oc(=O)c(C(=O)Nc3ccc(C(=O)O)cc3)cc2c1	·	·	6%	i	8%	5%
O=C(N/N=C/C1CC=CCC1)c1cc2ccccc2cc1O (stereo not given)	18µM*	?	-13%	i	0%	15%
O=C(Nc1nnc(S(=O)(=O)N2CCc3ccccc32)s1)c1cccc(Cl)c1	·	·	?	i	7.9µM*	-46%
CCn1c(/C=C/c2ccc(O)c(O)c2)nc2ccccc2c1=O	-24%	-22%	·	i	?	-36%
Cc1cnc(SCC2CCCO2)nc1C1CCCN(C(=O)C2=NNC(=O)CC2)C1 (stereo not given)	·	·	·	i	·	·
O=C(N/N=C/c1ccc(OC(=O)c2ccc(Br)cc2)cc1)c1ccncc1	1%	1%	1%	?	-1%	0%
CN1CCC(NC(=O)c2cc(-c3cccc(Br)c3)nc3ccccc23)CC1	21µM*	21µM*	?	?	-5%	-63%
CCN1CCN(C(=O)c2ccc3c(c2)N(Cc2ccc(F)cc2)C(=O)c2ccccc2S3(=O)=O)CC1	·	·	·	·	·	-9%
O=C(NCCc1csc2nc(-c3ccc(F)cc3)nn12)c1cccc(C(F)(F)F)c1	·	·	-39%	?	-20%	-25%
CCCSS/C(CCO)=C(\C)N(C=O)Cc1cnc(C)nc1N	·	·	?	i	·	·
Cc1cccc(C)c1Nc1c(-c2ccccn2)nc2ccccn12	?	?	·	10µM*	?	-17%
O=C(Nc1nc(-c2ccccn2)cs1)c1ccccc1-n1cnnn1	?	?	10µM*	?	?	-10%
C=C[C@@H]1c2cc(C)ccc2N(S(=O)(=O)c2ccc(C)cc2)[C@H](c2ccc(OC(C)=O)cc2)C1(C#N)C#N	6.5µM*	7.3µM*	25µM*	?	?	6.3µM*!
CCOc1ccc(N(C)S(=O)(=O)c2ccc(-c3cc(C)no3)s2)cc1	7.3µM*	12µM*	·	?	?	-35%
COc1cc2ccccc2cc1C(=O)Nc1ccc2oc(-c3ccccc3)nc2c1	·	·	6%	i	7%	1%
Cc1ccnc2ccc3ccccc3c12	·	·	·	·	-17%	1%
O=C(N/N=C\c1ccc([N+](=O)[O-])o1)c1cncc(Br)c1	16µM*	21µM*	-18%	?	?	-113%
Cc1cccc2nc(-c3ccccn3)c(Nc3ccc(F)cc3)n12	·	·	18µM*	·	?	-53%
CCN1/C(=C/c2ccc3ccccc3[n+]2CC)C=Cc2ccccc21	8.2µM*	6.5µM*	3.2µM*	10µM*	1.8µM*	10µM*
NC(=O)CCCn1c(C(=O)c2cc(Cl)c(N)c(Cl)c2)c2ccc([N+](=O)[O-])cc2[n+]1[O-]	?	-23%	?	28µM*	7.9µM*	-54%
